Our source for the activity change, negative = inhibition, activity, negative = inhibition and Potency values is PubChem BioAssay (NCATS).

Assay [1] is described as follows: AP1 Signaling Pathway (AID 357).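 Note: ME-180 reporter cells stimulated with EGF at its EC50 level; % is set by controls: 0 for no effect and ±100 for the full control effect.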 The note with it: ME-180 AP-1-bla reporter, EGF-induced, beta-lactamase ratio, 5 h; at 17.2 µM (top of the series) unless noted. The gist of the method:
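Cells are seeded overnight, exposed to compound titrations and an EC50 level of EGF for 5 hours at 37 °C, then loaded with CCF4 dye for 2.5 hours. Beta-lactamase activity under the AP-1 element is read as a blue/green ratio.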

A short description of assay [2]: NFAT Signaling Pathway (AID 444).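 Note: carbachol stimulus at about its EC50 of 1 µM final; % is set by controls: 0 for no effect and ±100 for the full control effect.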 Conditions: Jurkat NFAT-bla M1, carbachol, beta-lactamase ratio, 5 h; at 17.2 µM (top of the series) unless noted. The essentials: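 Jurkat cells carrying an NFAT-driven β-lactamase reporter and co-transfected muscarinic M1 receptor were treated with compound plus carbachol (1 uM final, an EC50 level) for 5 h at 37 °C. CCF4 loading followed for 1 h at RT; 460/530 nm ratio gave %activity.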

The nature of assay [3]: Stat Signaling Pathway (AID 446).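 Note: ME-180 cervical cancer cells given 40 pM IL-6 alongside compound; SIE-controlled beta-lactamase reporter measured as 460/530 nm FRET emission ratio; % is set by controls: 0 for no effect and ±100 for the full control effect.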 Conditions: ME-180 SIE beta-lactamase reporter, IL-6 stimulated, 5 h; at 17.2 µM (top of the series) unless noted. The essentials: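 Reporter line: ME-180 cervical carcinoma, SIE-beta-lactamase. Treatment: compound with 40 pM IL-6, 5 hrs, 37 C, in low-serum OPTI-MEM with 10 mM HEPES pH 7.3. Detection: 460/530 nm fluorescence.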
Assay [4] addresses Glucocorticoid receptor (Homo sapiens) (UniProt P04150). Nature of the assay: GR-GFP Redistribution (AID 450;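 active = compounds whose dose series gives a full or clear partial fitted curve of increased nuclear translocation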; note: potency is the fitted concentration of half-maximal effect).

Each structure is given as a SMILES string. Values without a mark were called inactive. Inconclusive results are not listed. Calls of active or inactive are those of the source. Unless noted, calls come from the whole dose curve; as a rule, active = well fitted curve in either direction with a large enough effect (not every such curve was filed as active); inconclusive = small, poorly fitted or top-dose-only effect, or another doubt; inactive = flat fitted curve, though single readings scatter. Bounds are passed on as bounds.

Chain of Glucocorticoid receptor (Homo sapiens) (P04150 whole entry, looked up): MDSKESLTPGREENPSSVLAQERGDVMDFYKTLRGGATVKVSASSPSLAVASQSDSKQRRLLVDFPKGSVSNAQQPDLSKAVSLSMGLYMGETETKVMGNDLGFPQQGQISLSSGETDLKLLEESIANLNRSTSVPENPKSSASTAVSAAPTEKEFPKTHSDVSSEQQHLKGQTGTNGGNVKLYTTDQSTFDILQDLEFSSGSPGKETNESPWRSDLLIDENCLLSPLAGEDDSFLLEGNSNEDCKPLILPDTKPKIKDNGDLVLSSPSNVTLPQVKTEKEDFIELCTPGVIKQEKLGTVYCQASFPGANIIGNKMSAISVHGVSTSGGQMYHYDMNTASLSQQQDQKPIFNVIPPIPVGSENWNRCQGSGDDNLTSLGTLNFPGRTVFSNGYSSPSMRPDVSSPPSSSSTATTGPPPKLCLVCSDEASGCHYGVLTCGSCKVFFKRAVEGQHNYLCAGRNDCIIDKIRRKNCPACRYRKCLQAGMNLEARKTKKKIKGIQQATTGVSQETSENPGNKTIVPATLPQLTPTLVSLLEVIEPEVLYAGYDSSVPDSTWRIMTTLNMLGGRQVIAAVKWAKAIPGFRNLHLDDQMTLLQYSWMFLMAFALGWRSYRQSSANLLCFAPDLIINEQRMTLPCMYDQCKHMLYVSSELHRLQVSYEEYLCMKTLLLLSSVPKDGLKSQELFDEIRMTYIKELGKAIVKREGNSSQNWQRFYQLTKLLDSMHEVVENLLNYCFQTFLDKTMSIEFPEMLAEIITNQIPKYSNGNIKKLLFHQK

As for `O=S(=O)(c1ccccc1)N(CC(O)CN1CCCCC1)c1ccccc1` (stereo not given), the activity change, negative = inhibition in assay [1] is -4.48%; in assay [2], -23%. For the same molecule, the activity, negative = inhibition in assay [3] was 3.01%. The Potency in assay [4] was greater than 20.6 µM.
The like results for `CC(=O)O[C@@]12CO[C@@H]1C[C@H](O)[C@@]1(C)C(=O)[C@H](O)C3=C(C)[C@@H](OC(=O)[C@H](O)[C@@H](NC(=O)OC(C)(C)C)c4ccccc4)C[C@](O)([C@@H](OC(=O)c4ccccc4)[C@H]21)C3(C)C` were, in that order, -3.46%, 29.1%, -5.76% and greater than 20.6 µM.
The corresponding values for `CC(O)Cn1ccccc1=N` (stereo not given) are -4.75%, 25.6%, 3.45% and greater than 20.6 µM.
Turning to `Cc1cccc(-c2nnc3n2N=C(c2ccc(Br)cc2)CS3)c1`, the values for the activity change, negative = inhibition in assay [1] and in assay [2] were 11.1% and -1.71%, respectively. Also, the activity, negative = inhibition in assay [3] was 7.64%. Besides, the Potency in assay [4] is greater than 20.6 µM.
The like results for `Cc1cc(SCCC(=O)O)nc2ccccc12` were, in that order, 0.423%, -5.26%, 6.44% and greater than 20.6 µM.
On to `Cc1c(C=NCCOCc2ccccc2)cnn1C`, for which the activity change, negative = inhibition was -2.81% in assay [1] and -4.41% in assay [2]. Besides, in assay [3], the activity, negative = inhibition was 12.4%. Also, the Potency in assay [4] is greater than 20.6 µM.
The like results for `Cc1ccc(N(CN2C(=O)NC(C)(C)C2=O)CN2C(=O)NC(C)(C)C2=O)cc1` were, in that order, 5%, 15.5%, 5.53% and greater than 20.6 µM.
The like results for `CC(C)C1C(C#N)=C(N)Oc2n[nH]c(C(C)(C)C)c21` (stereo not given) were, in that order, -20.9%, -6.87%, -18.4% and greater than 20.6 µM.
The corresponding values for `Cn1c(=NCC(O)COc2ccccc2)sc2ccccc21` (stereo not given) are -7.25%, -13.4%, 8.49% and greater than 20.6 µM.
Turning to `CCOc1ccc(-n2c3nc4ccccc4nc3c3c(=O)n(Cc4ccco4)cnc32)cc1`, the activity change, negative = inhibition in assay [1] is -1.51%; in assay [2], -9.2%. In assay [3], the activity, negative = inhibition was -2.34%. Further, in assay [4], the Potency is greater than 20.6 µM.
As for `c1ccc(Cc2nnc3n2CCCCC3)cc1`, the activity change, negative = inhibition is -5.05% in assay [1] and -13.9% in assay [2]. Besides, the activity, negative = inhibition in assay [3] was 5.83%. In addition, the Potency in assay [4] was greater than 20.6 µM.
Turning to `Cc1ccc2[nH]c3c(NCCN4CCOCC4)ncnc3c2c1`, the activity change, negative = inhibition in assay [1] is -6.77%; in assay [2], 7.47%. Also, the activity, negative = inhibition in assay [3] was 0.396%. The Potency in assay [4] was greater than 20.6 µM.
The like results for `O=C(NCCCNCc1ccccc1)/C(=N\O)c1ccccc1` were, in that order, -2.86%, -1.67%, 4.93% and greater than 20.6 µM.
The like results for `CCOC(=O)C1CCCN(c2nc3ccccc3nc2C(C#N)C(=O)OC(C)COC)C1` (stereo not given) were, in that order, -5.69%, -5.6%, -14.5% and greater than 20.6 µM.
As to `C=CCn1c(SCC(=O)c2ccccc2)nnc1-c1ccc2c(c1)OCO2`, the activity change, negative = inhibition in assay [1] was -7.81%; in assay [2], 16.5%. Also, the activity, negative = inhibition in assay [3] is -9.25%. The Potency in assay [4] was greater than 20.6 µM.
The corresponding values for `C=CCOc1nc2c(c(=O)n(Cc3ccc(Cl)c(Cl)c3)c(=O)n2C)n1C` are -3.25%, -2.4%, 7.85% and greater than 20.6 µM.
As for `CCOC(=O)Cc1nnc(Nc2cccc(O)c2)c2ccccc12`, the activity change, negative = inhibition in assay [1] is -12.7%; in assay [2], -6.58%. Also, in assay [3], the activity, negative = inhibition is -17.1%. Besides, the Potency in assay [4] is greater than 20.6 µM.
The like results for `ONC(=Nc1ccccc1)C(=Nc1ccccc1)NO` were, in that order, 4.05%, 9.94%, -0.28% and greater than 20.6 µM.
Regarding `COc1ccc2cnn(-c3ccccc3C)c(=O)c2c1OC`, the figures for the activity change, negative = inhibition in assay [1] and in assay [2] were 10.7% and -6.03%, respectively. Also, the activity, negative = inhibition in assay [3] is 24.1%. The Potency in assay [4] is greater than 20.6 µM.
The corresponding values for `O=C1NCC(COCC2CC=CCC2)O1` (stereo not given) are 9.6%, 15%, 2.08% and greater than 20.6 µM.
For the molecule `Cc1nc2c(o1)CCc1ccccc1C2N1CCN(C)CC1` (stereo not given), the activity change, negative = inhibition was 22.5% in assay [1] and -82.4% (active) in assay [2]. The activity, negative = inhibition in assay [3] is 3.94%. Moreover, the Potency in assay [4] is greater than 20.6 µM.
Consider `Cc1nc2c(c(=O)n1CC1CCCO1)c1nc3ccccc3nc1n2CC(C)C` (stereo not given), for which the figures for the activity change, negative = inhibition in assay [1] and in assay [2] were 2.75% and 6.99%, respectively. For the same molecule, the activity, negative = inhibition in assay [3] is 8.26%. The Potency in assay [4] is greater than 20.6 µM.
The like results for `CC(C)(C)c1ccc(O)c(N)c1` were, in that order, 3.38%, -5.9%, 8.3% and greater than 20.6 µM.
The corresponding values for `COc1nc(NS(=O)(=O)c2ccc(C)cc2)nc(C)c1Cl` are 6.72%, -25.4%, -5.69% and greater than 20.6 µM.
Consider `CN(C)c1ccc(O)c2c1CC1CC3[C@@H](N(C)C)C(=O)C(C(N)=O)=C(O)[C@]3(O)C(=O)C1=C2O` (stereo not given in full), for which the figures for the activity change, negative = inhibition in assay [1] and in assay [2] were 6.78% and 8.29%, respectively. In addition, the activity, negative = inhibition in assay [3] was -13.5%. For the same molecule, the Potency in assay [4] was greater than 20.6 µM.
